From PubChem BioAssay
Anthrax LF prot – anthrax lethal factor protease inhibition; P15917; multiplex microsphere protease cleavage assay, LF; inhibition, % at 10 µM; hit rate 0.12% among 360,000; AID 588501; further: plate controls were buffer without enzyme for full effect and enzyme alone for no effect
MazF activator – increases E. coli MazEF RNase cleavage of RNA; P0AE70; FAM/BHQ RNA-DNA oligo cleavage fluorescence, 5 h; activation, % at 20 µM; hit rate 0.32% among 350,000; in the data active means activation above about 50%
Target sequence (P0AE70 whole entry, looked up): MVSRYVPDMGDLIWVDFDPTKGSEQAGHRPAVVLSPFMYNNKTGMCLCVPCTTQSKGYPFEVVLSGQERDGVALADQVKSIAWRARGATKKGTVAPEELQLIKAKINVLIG
BoNT-F LC inh – inhibitors of Botulinum neurotoxin F light chain protease. Multiplex microsphere protease cleavage assay, flow cytometry. inhibition, % at 10 µM. hit rate 0.22% among 360,000; in the data active means inhibition above about 35%, passing the limit was not always enough; inconclusive means no clear call, values can overlap the other calls; further: plate controls were buffer without enzyme for full effect and enzyme alone for no effect
BoNT-A LC inh2 – BoNT A light chain protease inhibition; multiplex microsphere protease substrate cleavage, flow cytometry; inhibition, % at 10 µM; hit rate 0.17% among 360,000; further: plate controls were buffer without enzyme for full effect and enzyme alone for no effect
Autofluor counter – compound fluorescence in toxin protease inhibitor counterscreen | fluorescence intensity (concentration not given with the values) | compound autofluorescence counterscreen, microsphere flow cytometry; hits give high values | hit rate 3.1% among 360,000; in the data active means fluorescence intensity above about 16000; inconclusive means no clear call, values can overlap the other calls
The depositor's hits bear a star. The list is not random: actives were taken first. Their share in the collection is about 3.7%. Unless noted, no stated cut-off is given here; in the data, active means inhibition above about 30%; inconclusive means no clear call, values can overlap the other calls; inactive means below that.

What do the screens show for `CCCN1C(=O)c2cccc3c(N4CCCCC4)ccc(c23)C1=O`?
Anthrax LF prot: 14; MazF activator: -200; BoNT-F LC inh: 11; BoNT-A LC inh2: 32*; Autofluor counter: 4642

Results for COc1ccc(C(C)=O)cc1CSc1nnc(-c2ccccc2O)n1-c1ccccc1 ?
Anthrax LF prot: -2; MazF activator: -2; BoNT-F LC inh: -2; BoNT-A LC inh2: 1; Autofluor counter: 19750*

What do the screens show for `CC(=O)c1cccc(NC(=O)C2=CN3CCS(=O)(=O)N=C3C=C2)c1`?
Anthrax LF prot: 0; MazF activator: 7; BoNT-F LC inh: 2; BoNT-A LC inh2: 0; Autofluor counter: 4270

What do the screens show for `COCCn1c(C)cc(C(=O)COC(=O)CCc2ccc(S(=O)(=O)N3CCOCC3)cc2)c1C`?
Anthrax LF prot: -3; MazF activator: -2; BoNT-F LC inh: -2; BoNT-A LC inh2: inconclusive; Autofluor counter: 22125*

Results for COc1nc(-c2ccccc2)ccc1-c1noc(-c2cccnc2)n1 ?
Anthrax LF prot: -2; MazF activator: -21; BoNT-F LC inh: -5; BoNT-A LC inh2: -2; Autofluor counter: 23960*

How did O=C(ON=C1CCN(c2ccc([N+](=O)[O-])cc2)CC1)c1ccccc1 do in these assays?
Anthrax LF prot: 2; MazF activator: -8; BoNT-F LC inh: 1; BoNT-A LC inh2: inconclusive; Autofluor counter: 19501*

What do the screens show for `CCOc1cc(C(=O)Nc2ccc(C(=O)NCCN(CC)CC)cc2)ccc1OCC(=O)N1CCOCC1`?
Anthrax LF prot: 2; MazF activator: 7; BoNT-F LC inh: -4; BoNT-A LC inh2: 0; Autofluor counter: 5283

How did CCCCOC(=O)C1=C(C)Nc2ncnn2C1c1cccc(OC)c1 (stereo unspecified) do in these assays?
Anthrax LF prot: 2; MazF activator: 2; BoNT-F LC inh: 3; BoNT-A LC inh2: 0; Autofluor counter: 23328*

What do the screens show for `CCCCOC(=O)C1=C(C)Nc2ncnn2C1c1cc(OC)ccc1OC` (stereo unspecified)?
Anthrax LF prot: -12; MazF activator: 7; BoNT-F LC inh: 10; BoNT-A LC inh2: 7; Autofluor counter: 19006*

What do the screens show for `COc1ccc(N2C(=O)CSC2c2ccc3c(c2)OCO3)c(OC)c1` (stereo unspecified)?
Anthrax LF prot: -4; MazF activator: 4; BoNT-F LC inh: 1; BoNT-A LC inh2: -1; Autofluor counter: 4172

How did COc1ccc(CCNC(=O)c2ccc(Cl)c(S(=O)(=O)N(C)c3ccccc3)c2)cc1 do in these assays?
Anthrax LF prot: 0; MazF activator: -1; BoNT-F LC inh: -2; BoNT-A LC inh2: -1; Autofluor counter: 9294

How did C=CCn1c(SCc2nc3ccccc3[nH]2)nnc1-c1ccccn1 do in these assays?
Anthrax LF prot: -4; MazF activator: -3; BoNT-F LC inh: 6; BoNT-A LC inh2: inconclusive; Autofluor counter: 18300*

Results for Cc1[nH]c2ccccc2c1/C=N/NC(=O)c1cccc(Br)c1 ?
Anthrax LF prot: -1; MazF activator: 22; BoNT-F LC inh: -63; BoNT-A LC inh2: 5; Autofluor counter: 13920

How did COc1cccc(-c2nc(CS(=O)CC(=O)N3CCC4(CC3)OCCO4)c(C)o2)c1 (stereo unspecified) do in these assays?
Anthrax LF prot: 1; MazF activator: 7; BoNT-F LC inh: -4; BoNT-A LC inh2: inconclusive; Autofluor counter: 21075*

Results for O=C(CSc1nnc2scc(-c3ccccc3)n12)NCc1ccco1 ?
Anthrax LF prot: -2; MazF activator: 3; BoNT-F LC inh: -7; BoNT-A LC inh2: 0; Autofluor counter: 2054

How did COC(=O)C[C@@H]1C[C@@H]2c3cc(NC(=O)NC4CCCCC4)ccc3O[C@@H]2[C@H](CO)O1 do in these assays?
Anthrax LF prot: -4; MazF activator: -13; BoNT-F LC inh: -3; BoNT-A LC inh2: 0; Autofluor counter: 3813

How did Nc1nc(Sc2ccc([N+](=O)[O-])c3nonc23)c2[nH]cnc2n1 do in these assays?
Anthrax LF prot: -12; MazF activator: 60*; BoNT-F LC inh: -9; BoNT-A LC inh2: 2; Autofluor counter: 3840

How did O=S(=O)(Nc1nc2ccccc2nc1NCCN1CCOCC1)c1cccc(Cl)c1 do in these assays?
Anthrax LF prot: -9; MazF activator: -2; BoNT-F LC inh: 1; BoNT-A LC inh2: -1; Autofluor counter: 3654

How did CC1(C(=O)NCc2ccc(C(F)(F)F)cc2)CCN1Cc1ccc(-c2ccccc2)o1 (stereo unspecified) do in these assays?
Anthrax LF prot: 1; BoNT-F LC inh: -8; BoNT-A LC inh2: 0; Autofluor counter: 2967

Results for Cc1ccc(C(=O)OCC(=O)Nc2ncc(C(F)(F)F)cc2Cl)cc1NC(=O)c1ccco1 ?
Anthrax LF prot: 1; MazF activator: 5; BoNT-F LC inh: -4; BoNT-A LC inh2: -4; Autofluor counter: 20917*

What do the screens show for `CCCCCCN1C[C@@H](O)[C@H](n2cc(COC(=O)c3ccccc3)nn2)C[C@@H]1c1ccc(OC)cc1`?
Anthrax LF prot: -1; MazF activator: -6; BoNT-F LC inh: 2; BoNT-A LC inh2: 0; Autofluor counter: 4012

What do the screens show for `COc1cc(C(=O)N(Cc2ccccn2)CC2CCCO2)cc(OC)c1OC` (stereo unspecified)?
Anthrax LF prot: 1; MazF activator: -7; BoNT-F LC inh: 5; BoNT-A LC inh2: 3; Autofluor counter: 21493*

Results for COc1cccc(CNn2cnnc2)c1OCc1ccccc1F ?
Anthrax LF prot: -4; MazF activator: -13; BoNT-F LC inh: 14; BoNT-A LC inh2: inconclusive; Autofluor counter: 20043*

Results for COc1cc(NC(=O)CN2CCN(C(=O)c3ccco3)CC2)c(C)cc1[N+](=O)[O-] ?
Anthrax LF prot: -9; MazF activator: 7; BoNT-F LC inh: -3; BoNT-A LC inh2: 0; Autofluor counter: 3893

Results for CCN(CCNC(=O)C1CCN(Cc2nc(-c3cccc(Cl)c3)oc2C)CC1)c1ccccc1 ?
Anthrax LF prot: -10; MazF activator: 11; BoNT-F LC inh: -4; BoNT-A LC inh2: 0; Autofluor counter: 20469*

Results for CCOc1cc(C(=O)NCc2ccc(-c3nc4ccccc4o3)cc2)cc(OCC)c1OCC ?
Anthrax LF prot: -5; MazF activator: -11; BoNT-F LC inh: -4; BoNT-A LC inh2: -1; Autofluor counter: 16439*

Results for N#C/C(=C\c1ccc([N+](=O)[O-])o1)c1nc2ccccc2[nH]1 ?
MazF activator: -20

How did C[C@@H]1COc2cc(N3CC[C@H](O)C3)ccc2S(=O)(=O)N1 do in these assays?
Anthrax LF prot: -11; BoNT-F LC inh: -8; BoNT-A LC inh2: -1; Autofluor counter: 4279

What do the screens show for `CCOc1ccc(OCC)c(NC(=O)CSc2nc3c(c(=O)n(C)c(=O)n3C)n2CC)c1`?
Anthrax LF prot: -2; MazF activator: -5; BoNT-F LC inh: -1; BoNT-A LC inh2: 0; Autofluor counter: 19457*

What do the screens show for `COc1ccc(C2CC(c3cccc([N+](=O)[O-])c3)=NN2/C(C)=C/C(C)=O)cc1` (stereo unspecified)?
Anthrax LF prot: 1; MazF activator: -30; BoNT-F LC inh: 77*; BoNT-A LC inh2: -11; Autofluor counter: 54573*

Results for CCOc1ccc(CCN2C(=S)N([C@@H](Cc3ccc(O)cc3)CN3CCC[C@@H]3CN3C(=S)NC[C@@H]3Cc3ccc(O)cc3)C[C@@H]2Cc2ccc(O)cc2)cc1 ?
Anthrax LF prot: -8; BoNT-F LC inh: -7; BoNT-A LC inh2: -1; Autofluor counter: 6026
